{"source": "PubChem BioAssay (EPA / NIEHS)", "note": "Active and inactive are the calls of the source. Rule for the calls: active = hit-call score of the fitted dose curve at least 0.9, where 1 is the maximum; inactive = score below 0.9.", "data": [{"system": "not listed separately", "test": "ATG_PBREM_CIS: Attagene CIS-FACTORIAL HepG2 Assay for human Phenobarbital-responsive Enhancer Module (PBREM) (AID 2282955)", "conditions": "HepG2 PBREM cis-reporter, Attagene multiplexed transcription; actives raise or lower the signal", "how_it_was_run": "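Endogenous transcription factor activity was read from reporter transcripts in transiently transfected human HepG2 liver cells after 24 h dosing. RT-PCR products were fluorescently labelled, HpaI-cut and sized by capillary electrophoresis; activity fitted bidirectionally against DMSO baseline.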", "values": [{"smiles": "COC(=O)NS(=O)(=O)c1ccc(N)cc1", "outcome": "inactive"}, {"smiles": "CC(C)(C)C(=O)C(Oc1ccc(Cl)cc1)n1cncn1", "note": "(configuration not stated)", "AC50": "19.5 µM (active)"}, {"smiles": "Cc1c(COC(=O)[C@@H]2[C@H](/C=C(\\Cl)C(F)(F)F)C2(C)C)cccc1-c1ccccc1", "AC50": "11.4 µM (active)"}, {"smiles": "CCOC(=O)C(C)OC(=O)c1cc(Oc2ccc(C(F)(F)F)cc2Cl)ccc1[N+](=O)[O-]", "note": "(configuration not stated)", "AC50": "19.1 µM (active)"}, {"smiles": "CCN(CC)c1nc(C)cc(OP(=S)(OC)OC)n1", "outcome": "inactive"}, {"smiles": "COCC(=O)N(c1c(C)cccc1C)C(C)C(=O)OC", "note": "(configuration not stated)", "outcome": "inactive"}, {"smiles": "CCCCC(C#N)(Cn1cncn1)c1ccc(Cl)cc1", "note": "(configuration not stated)", "outcome": "inactive"}, {"smiles": "Nc1cnn(-c2ccccc2)c(=O)c1Cl", "outcome": "inactive"}, {"smiles": "CC(C)C1(C)N=C(c2ncccc2C(=O)O)NC1=O", "note": "(configuration not stated)", "outcome": "inactive"}, {"smiles": "N#Cc1c(Cl)cccc1Cl", "outcome": "inactive"}, {"smiles": "CCNC(=O)NC(=O)C(C#N)=NOC", "outcome": "inactive"}, {"smiles": "Cc1cc(C)nc(Nc2ccccc2)n1", "AC50": "50 µM (active)"}, {"smiles": "CC(C)=CC1C(C(=O)OCc2coc(Cc3ccccc3)c2)C1(C)C", "note": "(configuration not stated)", "AC50": "14.6 µM (active)"}, {"smiles": "COCc1cnc(C2=NC(C)(C(C)C)C(=O)N2)c(C(=O)O)c1", "note": "(configuration not stated)", "outcome": "inactive"}, {"smiles": "CCOc1nc(F)cc2nc(S(=O)(=O)Nc3c(Cl)cccc3Cl)nn12", "outcome": "inactive"}, {"smiles": "CCN(CC)C(=O)C(C)Oc1cccc2ccccc12", "note": "(configuration not stated)", "AC50": "0.949 µM (active)"}, {"smiles": "CS(=O)(=O)c1cc(C(F)(F)F)ccc1C(=O)c1cnoc1C1CC1", "outcome": "inactive"}, {"smiles": "CNC(=O)N(C)c1nnc(C(C)(C)C)s1", "outcome": "inactive"}, {"smiles": "COC(=O)NC(=S)Nc1ccccc1NC(=S)NC(=O)OC", "AC50": "21.3 µM (active)"}, {"smiles": "CCOP(=O)(OCC)Oc1nc(Cl)c(Cl)cc1Cl", "outcome": "inactive"}, {"smiles": "CC(C)N1C(=O)N(c2ccccc2)CSC1=NC(C)(C)C", "outcome": "inactive"}, {"smiles": "COP(=S)(OC)SCn1nnc2ccccc2c1=O", "AC50": "36.3 µM (active)"}, {"smiles": "O=C(Nc1ccccc1-c1ccc(Cl)cc1)c1cccnc1Cl", "AC50": "17.7 µM (active)"}, {"smiles": "O=P(O)(O)CCCl", "outcome": "inactive"}, {"smiles": "C=CCOC(=O)C(C)(C)OC(=O)c1cc(-n2c(=O)cc(C(F)(F)F)n(C)c2=O)ccc1Cl", "outcome": "inactive"}, {"smiles": "O=c1n(Cl)c(=O)n(Cl)c(=O)n1Cl", "outcome": "inactive"}, {"smiles": "Clc1nc(Cl)nc(Nc2ccccc2Cl)n1", "outcome": "inactive"}, {"smiles": "CC1(C)CON(Cc2ccccc2Cl)C1=O", "outcome": "inactive"}, {"smiles": "COC(=O)c1c(C(F)F)nc(C(F)(F)F)c(C2=NCCS2)c1CC(C)C", "AC50": "0.876 µM (active)"}, {"smiles": "CO/N=C(/C1=NOCCO1)c1ccccc1Oc1ncnc(Oc2ccccc2Cl)c1F", "AC50": "5.03 µM (active)"}, {"smiles": "CCOc1cc(C(C)(C)C)ccc1C1COC(c2c(F)cccc2F)=N1", "note": "(configuration not stated)", "outcome": "inactive"}, {"smiles": "CCSC(=O)N1CCCCCC1", "outcome": "inactive"}, {"smiles": "COc1cc(OC)nc(NC(=O)NS(=O)(=O)c2ncccc2OCC(F)(F)F)n1", "outcome": "inactive"}, {"smiles": "CSC(=O)c1c(C(F)F)nc(C(F)(F)F)c(C(=O)SC)c1CC(C)C", "outcome": "inactive"}, {"smiles": "CC(C)Oc1cccc(NC(=O)c2ccccc2C(F)(F)F)c1", "outcome": "inactive"}, {"smiles": "CN=C=S", "outcome": "inactive"}]}, {"target": "Paired box protein Pax-6 (Homo sapiens) (UniProt P26367)", "sequence (P26367 whole entry, looked up)": "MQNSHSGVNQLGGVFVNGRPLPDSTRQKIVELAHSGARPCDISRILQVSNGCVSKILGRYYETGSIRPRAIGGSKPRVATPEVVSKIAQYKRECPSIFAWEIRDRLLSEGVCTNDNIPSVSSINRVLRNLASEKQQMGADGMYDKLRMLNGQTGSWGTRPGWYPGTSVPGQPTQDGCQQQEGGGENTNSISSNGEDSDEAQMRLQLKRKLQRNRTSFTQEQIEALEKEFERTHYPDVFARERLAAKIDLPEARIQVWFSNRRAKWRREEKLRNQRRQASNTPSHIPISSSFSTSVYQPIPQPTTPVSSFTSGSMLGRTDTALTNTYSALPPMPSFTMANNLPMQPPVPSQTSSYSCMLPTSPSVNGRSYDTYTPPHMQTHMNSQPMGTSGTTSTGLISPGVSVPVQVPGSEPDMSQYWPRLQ", "test": "ATG_Pax6_CIS: Attagene CIS-FACTORIAL HepG2 Assay for human Paired Box 6 (PAX6) (AID 2282956)", "conditions": "HepG2 CIS-FACTORIAL PAX6 reporter transcription, RNA readout; actives raise or lower the signal", "how_it_was_run": "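Read-out is reporter transcript level, measured by RT-PCR with fluorescent primer extension and capillary electrophoresis after 24 h dosing of transfected HepG2 cells. Activity in either direction fitted relative to DMSO control.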", "values": [{"smiles": "COC(=O)NS(=O)(=O)c1ccc(N)cc1", "outcome": "inactive"}, {"smiles": "CC(C)(C)C(=O)C(Oc1ccc(Cl)cc1)n1cncn1", "note": "(configuration not stated)", "outcome": "inactive"}, {"smiles": "Cc1c(COC(=O)[C@@H]2[C@H](/C=C(\\Cl)C(F)(F)F)C2(C)C)cccc1-c1ccccc1", "outcome": "inactive"}, {"smiles": "CCOC(=O)C(C)OC(=O)c1cc(Oc2ccc(C(F)(F)F)cc2Cl)ccc1[N+](=O)[O-]", "note": "(configuration not stated)", "outcome": "inactive"}, {"smiles": "CCN(CC)c1nc(C)cc(OP(=S)(OC)OC)n1", "outcome": "inactive"}, {"smiles": "COCC(=O)N(c1c(C)cccc1C)C(C)C(=O)OC", "note": "(configuration not stated)", "outcome": "inactive"}, {"smiles": "CCCCC(C#N)(Cn1cncn1)c1ccc(Cl)cc1", "note": "(configuration not stated)", "outcome": "inactive"}, {"smiles": "Nc1cnn(-c2ccccc2)c(=O)c1Cl", "outcome": "inactive"}, {"smiles": "CC(C)C1(C)N=C(c2ncccc2C(=O)O)NC1=O", "note": "(configuration not stated)", "outcome": "inactive"}, {"smiles": "N#Cc1c(Cl)cccc1Cl", "outcome": "inactive"}, {"smiles": "CCNC(=O)NC(=O)C(C#N)=NOC", "outcome": "inactive"}, {"smiles": "Cc1cc(C)nc(Nc2ccccc2)n1", "outcome": "inactive"}, {"smiles": "CC(C)=CC1C(C(=O)OCc2coc(Cc3ccccc3)c2)C1(C)C", "note": "(configuration not stated)", "outcome": "inactive"}, {"smiles": "COCc1cnc(C2=NC(C)(C(C)C)C(=O)N2)c(C(=O)O)c1", "note": "(configuration not stated)", "outcome": "inactive"}, {"smiles": "CCOc1nc(F)cc2nc(S(=O)(=O)Nc3c(Cl)cccc3Cl)nn12", "outcome": "inactive"}, {"smiles": "CCN(CC)C(=O)C(C)Oc1cccc2ccccc12", "note": "(configuration not stated)", "outcome": "inactive"}, {"smiles": "CS(=O)(=O)c1cc(C(F)(F)F)ccc1C(=O)c1cnoc1C1CC1", "outcome": "inactive"}, {"smiles": "CNC(=O)N(C)c1nnc(C(C)(C)C)s1", "outcome": "inactive"}, {"smiles": "COC(=O)NC(=S)Nc1ccccc1NC(=S)NC(=O)OC", "outcome": "inactive"}, {"smiles": "CCOP(=O)(OCC)Oc1nc(Cl)c(Cl)cc1Cl", "outcome": "inactive"}, {"smiles": "CC(C)N1C(=O)N(c2ccccc2)CSC1=NC(C)(C)C", "outcome": "inactive"}, {"smiles": "COP(=S)(OC)SCn1nnc2ccccc2c1=O", "outcome": "inactive"}, {"smiles": "O=C(Nc1ccccc1-c1ccc(Cl)cc1)c1cccnc1Cl", "outcome": "inactive"}, {"smiles": "O=P(O)(O)CCCl", "outcome": "inactive"}, {"smiles": "C=CCOC(=O)C(C)(C)OC(=O)c1cc(-n2c(=O)cc(C(F)(F)F)n(C)c2=O)ccc1Cl", "outcome": "inactive"}, {"smiles": "O=c1n(Cl)c(=O)n(Cl)c(=O)n1Cl", "outcome": "inactive"}, {"smiles": "Clc1nc(Cl)nc(Nc2ccccc2Cl)n1", "outcome": "inactive"}, {"smiles": "CC1(C)CON(Cc2ccccc2Cl)C1=O", "outcome": "inactive"}, {"smiles": "COC(=O)c1c(C(F)F)nc(C(F)(F)F)c(C2=NCCS2)c1CC(C)C", "outcome": "inactive"}, {"smiles": "CO/N=C(/C1=NOCCO1)c1ccccc1Oc1ncnc(Oc2ccccc2Cl)c1F", "AC50": "9.47 µM (active)"}, {"smiles": "CCOc1cc(C(C)(C)C)ccc1C1COC(c2c(F)cccc2F)=N1", "note": "(configuration not stated)", "outcome": "inactive"}, {"smiles": "CCSC(=O)N1CCCCCC1", "outcome": "inactive"}, {"smiles": "COc1cc(OC)nc(NC(=O)NS(=O)(=O)c2ncccc2OCC(F)(F)F)n1", "outcome": "inactive"}, {"smiles": "CSC(=O)c1c(C(F)F)nc(C(F)(F)F)c(C(=O)SC)c1CC(C)C", "outcome": "inactive"}, {"smiles": "CC(C)Oc1cccc(NC(=O)c2ccccc2C(F)(F)F)c1", "outcome": "inactive"}, {"smiles": "CN=C=S", "outcome": "inactive"}]}]}
